# Hit rate of the full screen: of about 5,500 compounds, about 2,000 (36%) were called active. About 18% were inconclusive and are not listed. This is one part of the list. Values without a mark were called inactive. Rule as the data show it: active = normalized growth mostly below about 0.91 (no sharp cut-off); inconclusive = no clear call, values can overlap the other calls; inactive = mostly above about 0.92.
# Assay: chemical genetic growth profiling, strain panel (AID 1159580);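 also: tested at 20 µM; growth read once vehicle control cultures reached saturation at 30 °C; 1 = growth at the plate median or of vehicle wells; lower values mean less growth of the strain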
# Details: growth OD
smiles,measurement,setting,value
COc1ccc(C(=O)c2ccccc2O)c(O)c1,normalized growth,"S. cerevisiae deletion strains, locus YJR066W, strain TOR1, hits give low values",0.901
same,normalized growth,"S. cerevisiae deletion strains, locus YKL009W, strain mrt4, hits give low values",0.895
same,normalized growth,"S. cerevisiae deletion strains, locus YKL068W, hits give low values",0.944
same,normalized growth,"S. cerevisiae deletion strains, locus YKL085W, strain MDH1 (second series), hits give low values",0.905 (active)
same,normalized growth,"S. cerevisiae deletion strains, locus YKL085W, strain MDH1, hits give low values",0.905 (active)
same,normalized growth,"S. cerevisiae deletion strains, locus YKL160W, strain elf1, hits give low values",0.896 (active)
same,normalized growth,"S. cerevisiae deletion strains, locus YKL190W, strain CNB1, hits give low values",0.963
same,normalized growth,"S. cerevisiae deletion strains, locus YKR001C, strain vps1, hits give low values",0.71 (active)
same,normalized growth,"S. cerevisiae deletion strains, locus YKR026C, strain gcn3, hits give low values",0.894 (active)
same,normalized growth,"S. cerevisiae deletion strains, locus YKR091W, strain srl3, hits give low values",0.901 (active)
same,normalized growth,"S. cerevisiae deletion strains, locus YLL001W, strain dnm1, hits give low values",0.92
same,normalized growth,"S. cerevisiae deletion strains, locus YLL026W, hits give low values",0.88 (active)
same,normalized growth,"S. cerevisiae deletion strains, locus YLL041C, strain sdh2, hits give low values",0.885 (active)
same,normalized growth,"S. cerevisiae deletion strains, locus YLR027C, strain aat2, hits give low values",0.875 (active)
same,normalized growth,"S. cerevisiae deletion strains, locus YLR039C, strain RIC1, hits give low values",0.63 (active)
same,normalized growth,"S. cerevisiae deletion strains, locus YLR058C, strain SHM2, hits give low values",0.919
same,normalized growth,"S. cerevisiae deletion strains, locus YLR102C, strain apc9, hits give low values",0.948
same,normalized growth,"S. cerevisiae deletion strains, locus YLR113W, strain HOG1, hits give low values",0.907
same,normalized growth,"S. cerevisiae deletion strains, locus YLR221C, strain rsa3, hits give low values",0.891 (active)
same,normalized growth,"S. cerevisiae deletion strains, locus YLR258W, strain gsy2, hits give low values",0.869 (active)
same,normalized growth,"S. cerevisiae deletion strains, locus YLR262C, strain YPT6 (second series), hits give low values",0.46 (active)
same,normalized growth,"S. cerevisiae deletion strains, locus YLR262C, strain YPT6, hits give low values",0.562 (active)
same,normalized growth,"S. cerevisiae deletion strains, locus YLR268W, strain sec22, hits give low values",0.938
same,normalized growth,"S. cerevisiae deletion strains, locus YLR320W, strain mms22, hits give low values",0.717 (active)
same,normalized growth,"S. cerevisiae deletion strains, locus YLR330W, strain CHS5, hits give low values",0.923
same,normalized growth,"S. cerevisiae deletion strains, locus YLR342W, strain FKS1 (second series), hits give low values",0.838
same,normalized growth,"S. cerevisiae deletion strains, locus YLR342W, strain FKS1, hits give low values",0.872 (active)
same,normalized growth,"S. cerevisiae deletion strains, locus YLR357W, strain rsc2, hits give low values",0.986
same,normalized growth,"S. cerevisiae deletion strains, locus YLR370C, strain arc18, hits give low values",0.841 (active)
same,normalized growth,"S. cerevisiae deletion strains, locus YLR371W, strain rom2, hits give low values",0.91
same,normalized growth,"S. cerevisiae deletion strains, locus YLR384C, strain iki3, hits give low values",0.89 (active)
same,normalized growth,"S. cerevisiae deletion strains, locus YLR418C, strain cdc73, hits give low values",0.821 (active)
same,normalized growth,"S. cerevisiae deletion strains, locus YML016C, strain PPZ1, hits give low values",0.93
same,normalized growth,"S. cerevisiae deletion strains, locus YML032C, strain rad52, hits give low values",0.923
same,normalized growth,"S. cerevisiae deletion strains, locus YML120C, strain ndi1, hits give low values",0.878 (active)
same,normalized growth,"S. cerevisiae deletion strains, locus YML124C, strain tub3, hits give low values",0.925 (active)
same,normalized growth,"S. cerevisiae deletion strains, locus YMR058W, strain fet3, hits give low values",0.824 (active)
same,normalized growth,"S. cerevisiae deletion strains, locus YMR078C, strain ctf18, hits give low values",0.913
same,normalized growth,"S. cerevisiae deletion strains, locus YMR125W, strain sto1, hits give low values",0.915
same,normalized growth,"S. cerevisiae deletion strains, locus YMR129W, hits give low values",0.888 (active)
same,normalized growth,"S. cerevisiae deletion strains, locus YMR205C, strain PFK2, hits give low values",0.803 (active)
same,normalized growth,"S. cerevisiae deletion strains, locus YMR223W, strain ubp8, hits give low values",0.873 (active)
same,normalized growth,"S. cerevisiae deletion strains, locus YMR231W, strain pep5, hits give low values",0.895 (active)
same,normalized growth,"S. cerevisiae deletion strains, locus YMR263W, strain SAP30, hits give low values",0.903
same,normalized growth,"S. cerevisiae deletion strains, locus YMR307W, strain GAS1, hits give low values",0.852
same,normalized growth,"S. cerevisiae deletion strains, locus YNL067W, strain RPL9B, hits give low values",0.892
same,normalized growth,"S. cerevisiae deletion strains, locus YNL071W, strain lat1, hits give low values",0.75 (active)
same,normalized growth,"S. cerevisiae deletion strains, locus YNL128W, strain TEP1, hits give low values",0.948
same,normalized growth,"S. cerevisiae deletion strains, locus YNL183C, strain NPR1, hits give low values",0.908
same,normalized growth,"S. cerevisiae deletion strains, locus YNL209W, strain ssb2, hits give low values",0.913 (active)
same,normalized growth,"S. cerevisiae deletion strains, locus YNL233W, strain BNI4, hits give low values",0.869 (active)
same,normalized growth,"S. cerevisiae deletion strains, locus YNL248C, strain rpa49, hits give low values",0.858 (active)
same,normalized growth,"S. cerevisiae deletion strains, locus YNL250W, strain rad50, hits give low values",0.951
same,normalized growth,"S. cerevisiae deletion strains, locus YNL271C, strain bni1, hits give low values",0.91 (active)
same,normalized growth,"S. cerevisiae deletion strains, locus YNL298W, strain CLA4, hits give low values",0.899 (active)
same,normalized growth,"S. cerevisiae deletion strains, locus YNL307C, strain MCK1, hits give low values",0.874 (active)
same,normalized growth,"S. cerevisiae deletion strains, locus YNL322C, strain KRE1 (second series), hits give low values",0.888 (active)
same,normalized growth,"S. cerevisiae deletion strains, locus YNL322C, strain KRE1, hits give low values",0.983
same,normalized growth,"S. cerevisiae deletion strains, locus YNR049C, strain mso1, hits give low values",0.889 (active)
same,normalized growth,"S. cerevisiae deletion strains, locus YNR052C, strain pop2, hits give low values",0.96
same,normalized growth,"S. cerevisiae deletion strains, locus YOL006C, strain TOP1, hits give low values",0.564
same,normalized growth,"S. cerevisiae deletion strains, locus YOL012C, strain htz1",1.21
same,normalized growth,"S. cerevisiae deletion strains, locus YOL147C, strain pex11, hits give low values",0.924 (active)
same,normalized growth,"S. cerevisiae deletion strains, locus YOR001W, strain rrp6, hits give low values",0.794 (active)
same,normalized growth,"S. cerevisiae deletion strains, locus YOR061W, strain CKA2, hits give low values",0.945
same,normalized growth,"S. cerevisiae deletion strains, locus YOR069W, strain VPS5, hits give low values",0.955
same,normalized growth,"S. cerevisiae deletion strains, locus YOR070C, strain gyp1, hits give low values",0.913 (active)
same,normalized growth,"S. cerevisiae deletion strains, locus YOR080W, strain dia2, hits give low values",0.919
same,normalized growth,"S. cerevisiae deletion strains, locus YOR083W, strain WHI5, hits give low values",0.884 (active)
same,normalized growth,"S. cerevisiae deletion strains, locus YOR106W, strain vam3, hits give low values",0.866 (active)
same,normalized growth,"S. cerevisiae deletion strains, locus YOR136W, strain idh2, hits give low values",0.961
same,normalized growth,"S. cerevisiae deletion strains, locus YOR144C, strain elg1, hits give low values",0.938
same,normalized growth,"S. cerevisiae deletion strains, locus YOR184W, strain ser1, hits give low values",0.754 (active)
same,normalized growth,"S. cerevisiae deletion strains, locus YOR231W, strain MKK1, hits give low values",0.958
same,normalized growth,"S. cerevisiae deletion strains, locus YOR265W, strain rbl2, hits give low values",0.891 (active)
same,normalized growth,"S. cerevisiae deletion strains, locus YOR270C, strain vph1, hits give low values",0.469 (active)
same,normalized growth,"S. cerevisiae deletion strains, locus YOR290C, strain snf2, hits give low values",0.803 (active)
same,normalized growth,"S. cerevisiae deletion strains, locus YOR316C, strain cot1, hits give low values",0.936
same,normalized growth,"S. cerevisiae deletion strains, locus YPL051W, strain arl3, hits give low values",0.729 (active)
same,normalized growth,"S. cerevisiae deletion strains, locus YPL055C, strain LGE1, hits give low values",0.9
same,normalized growth,"S. cerevisiae deletion strains, locus YPL078C, strain atp4, hits give low values",0.79 (active)
same,normalized growth,"S. cerevisiae deletion strains, locus YPL106C, strain sse1, hits give low values",0.935
same,normalized growth,"S. cerevisiae deletion strains, locus YPL240C, strain hsp82, hits give low values",0.901 (active)
same,normalized growth,"S. cerevisiae deletion strains, locus YPL241C, strain CIN2, hits give low values",0.972
same,normalized growth,"S. cerevisiae deletion strains, locus YPL256C, strain CLN2, hits give low values",0.918
same,normalized growth,"S. cerevisiae deletion strains, locus YPR119W, strain clb2, hits give low values",0.931
same,normalized growth,"S. cerevisiae deletion strains, locus YPR141C, strain kar3, hits give low values",0.905 (active)
same,normalized growth,"S. cerevisiae deletion strains, locus YPR163C, strain tif3, hits give low values",0.968
same,normalized growth,"S. cerevisiae deletion strains, locus YPR167C, strain met16, hits give low values",0.925
same,normalized growth,"S. cerevisiae deletion strains, strain wtn01, hits give low values",0.891 (active)
same,normalized growth,"S. cerevisiae strains, strain wild type, hits give low values",0.951

# — PubChem BioAssay AID1159580 (chemical genetic matrix, 2015)
